The molecules below were run against Glucose transporter (Leishmania mexicana) (UniProt O61059) (assay: ST_JUDE_LEISH: Cytotoxicity at 2uM final concentration against transgenic Leishmania Mexicana promastigotes LmGT2 that are glucose transport deficient and complemented with the L. Mexicana glucose transporter 2. Activity is measured by DNA content using SYBR green in vitro).
Assay type: functional

| Compound | inhibition [%] |
| --- | --- |
| Cn1nc(-c2cccc(CNC3CCc4ccccc43)c2)c2cnc(NC3CCCC3)nc21 (stereo not given) | 3.3 |
| CCNC(C)(C)CN(Cc1ccc(-c2ccc(C(F)(F)F)cc2)cc1)C(=O)Cn1c(SCc2ccc(F)cc2)nc(=O)c2c1CCC2 | 5.46 |
| CC1CC(NCCCNc2cc(=O)c3ccccc3[nH]2)c2cc(Cl)c(Cl)c(Cl)c21 (stereo not given) | -2.15 |
| Cc1cccc2nc(-c3ccc(-c4cccc(CN5CCC(N)C5)c4)s3)[nH]c12 (stereo not given) | 8.23 |
| Cc1ncc(CN2CCC(C(=O)Nc3ccc(-c4nc5ccccc5o4)cc3)CC2)s1 | -0.97 |
| O=C(CCCCCNC(=O)c1ccc(O)c(-c2ccc(Cl)c(Cl)c2)c1)NCCN1CCCCC1 | 3.45 |
| CC(=O)Nc1ccc(CN2CCc3ccc(NS(=O)(=O)c4ccc(-c5cccc(C(F)(F)F)c5)cc4)cc3CC2)s1 | 3.46 |
| CCCCCCOc1ccc(/C(N)=N\Cc2ccccc2)c2c1CCCC2 | 0.11 |
| CCOC(=O)c1ccc(OCc2ccc(-c3ccccc3)cc2)cc1 | 0.75 |
| Cc1cc(N[C@@H](CC(C)C)C(=O)NCCOc2ccccc2)nc(NCCc2ccccc2)n1 | 2.69 |
| O=C(NC1CCN(Cc2ccc3c(c2)OCCO3)CC1)c1ccc(-c2cccc(C(F)(F)F)c2)s1 | 2.57 |
| CCCOc1cccc(C(=O)N[C@@H](Cc2ccccc2)[C@H](O)CNCc2ccccc2OC)c1 | 4.75 |
| Cc1cccc2nc(-c3cccc(-c4ccc(CNCCCN5CCCC5=O)cc4)c3)[nH]c12 | 6.5 |
| COc1ccc2nccc(N3CCC(O)(CCNCc4ccc5c(n4)NC(=O)CO5)CC3)c2n1 | 2.81 |
| COc1ccc(Nc2nc(NCc3ccco3)c3ccccc3n2)cc1 | 12.1 |
| O=C(O[C@H]1CN[C@H](C#Cc2cc3c(Nc4ccc(OCc5cccc(F)c5)c(Cl)c4)ncnc3s2)C1)N1CCCC1 | 4.65 |
| CCCc1cc(Cc2cnc(N)nc2N)cc(CCC)c1OCCCCC(=O)O | 0.16 |
| COc1ccc2ncc(F)c(CCN3CCC(CNCc4cccc5c4OCO5)CC3)c2n1 | 3.27 |
| Cc1nnsc1C(=O)Nc1cccc(-c2ccc(-c3nc4cccc(C)c4[nH]3)s2)c1 | 3.82 |
| CCc1ccc(CN(Cc2ccc(C)cc2)Cc2ccc(NC(C)=O)cc2)cc1 | 2.91 |

| Compound | inhibition [%] |
| --- | --- |
| O=C1CCCN1CCCNCc1cccc(-c2ccc(-c3nc4cc(C(F)(F)F)ccc4[nH]3)cc2)c1 | 13 |
| NC(=O)c1ccsc1NC(=O)CNC(c1ccccc1)c1ccccc1 | 1.15 |
| CCCC(C)Nc1nc(C)cc(N[C@@H](Cc2ccccc2)C(=O)Nc2ccc(OC)cc2)n1 (stereo not given in full) | 0.54 |
| CCCCn1c(N)c(N(Cc2ccco2)C(=O)C=Cc2cc(OC)c3c(c2)OCCO3)c(O)nc1=O | 3.32 |
| CCOC(=O)c1ccc(NC(=O)N[C@@H](Cc2ccc(O)cc2)C(=O)NC2CCN(Cc3ccc4c(c3)OCO4)CC2)cc1 | 0.58 |
| CC(=O)c1ccc(-c2ccc(C(=O)NCCCCN3CCC(c4ccc5c(c4OCC(N)=O)CCCC5)CC3)cc2)s1 | 1.72 |
| Cc1cnc(-c2ccc(NC(=O)c3coc4ccc(N5CC(C)N(C)C(C)C5)cc34)cc2)o1 (stereo not given) | 0.74 |
| CC(=O)Nc1ccccc1OCc1cc2cc(C(=O)N3CCC(N4C(=O)OCc5ccccc54)CC3)ccc2o1 | 4.49 |
| Cn1nc(-c2ccc(CN[C@@H]3CCc4ccc(O)cc43)cc2)c2cnc(NCCCN3CCCC3)nc21 | 1.31 |
| CCN(CC(C)O)C(=O)c1ccc(-c2cccc(-c3nc4cccc(C)c4[nH]3)c2)cc1 (stereo not given) | 0.11 |
| COc1ccc(N2CCN(CCCCNCc3ccc(NC(=O)c4cc(Cl)cc(Cl)c4)cc3)CC2)c(OC)c1 | 1.31 |
| COc1cc(Cc2cnc(N)nc2N)cc(OC)c1OCCCCCN1C(=O)c2ccccc2C1=O | 0.36 |
| CN1CCCN(Cc2ccc(-c3ccc(NC(=O)c4cccc(C#N)c4)cc3)cc2)CC1 | 0.78 |
| Cc1cc(NC(c2ccc(Cl)cc2)c2ccc3cccnc3c2O)no1 (stereo not given) | 6.2 |
| CS(=O)(=O)N1CC2(CCN(CCC(NC(=O)NCc3ccc(Cl)c(Cl)c3)c3ccc(Cl)c(Cl)c3)CC2)c2ccccc21 (stereo not given) | -1.75 |
| CC1(C)NC(N)=NC(=N)N1OCCCNC(=O)c1ccc([N+](=O)[O-])cc1 | 3.92 |
| COc1cc(C(=O)Nc2cccc(-c3nc4ccccc4[nH]3)c2)cc(OC)c1OC | -3.56 |
| O=C(Cc1ccc(NC(=O)c2ccc(O)c(-c3ccc(Cl)c(Cl)c3)c2)cc1)NCCc1ccc(Cl)c(Cl)c1 | -0.6 |
| CCCCCCN1CCN(Cc2cccc(NC(=O)c3cccc(OCC)c3)c2)CC1 | 13.1 |
| COc1ccc2nc(C)cc(Nc3ccc(Oc4ccc(Br)c5ccccc45)c(Cl)c3)c2c1 | 3.21 |

Reference: ChEMBL document CHEMBL3433997, “St. Jude Leishmania screening dataset” (2016)
